What was measured:
Assay in all cases: log2 ratio of Biotin-Ahx-Ub-VS probe labelling (fragment/DMSO); higher = less target engagement (more negative = stronger competition), active = hit call of the paper (q ≤ 0.05, log2 ratio ≤ -1)
Conditions in all cases: compound concentration: 200 uM; treatment time: 3 h
USP9X = USP9X (UniProt Q93008)
How it was run: (§1)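 Labelled DUBs from HEK293T lysate were NeutrAvidin-enriched, digested with LysC and trypsin, and run by diaPASEF LC-MS/MS. Before that, each 495 µg sample in Tris/CHAPS/IGEPAL buffer with protease inhibitors was treated in triplicate with fragment at 200 µM or vehicle for 3 h, then with Biotin-Ahx-Ub-VS at 0.5 µM final for 1 h. Values are average log2 ratios of fragment over vehicle by unpaired t-test, based on global-median-normalised Spectronaut label-free quantities from proteins with ≥2 unique peptides.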

UniProt O00487 = biological target: UniProt O00487
UniProt O00487, sequence (O00487 whole entry): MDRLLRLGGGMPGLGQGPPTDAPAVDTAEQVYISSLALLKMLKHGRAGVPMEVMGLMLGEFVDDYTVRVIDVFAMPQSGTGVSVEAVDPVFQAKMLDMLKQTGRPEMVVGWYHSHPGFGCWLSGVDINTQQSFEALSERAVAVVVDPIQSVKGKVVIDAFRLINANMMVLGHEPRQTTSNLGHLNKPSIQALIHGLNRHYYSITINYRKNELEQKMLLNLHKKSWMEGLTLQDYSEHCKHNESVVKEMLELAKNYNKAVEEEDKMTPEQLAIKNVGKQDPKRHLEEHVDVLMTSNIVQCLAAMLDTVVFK
How it was run: as §1

UniProt O00507 = biological target: UniProt O00507
UniProt O00507, sequence (O00507 whole entry): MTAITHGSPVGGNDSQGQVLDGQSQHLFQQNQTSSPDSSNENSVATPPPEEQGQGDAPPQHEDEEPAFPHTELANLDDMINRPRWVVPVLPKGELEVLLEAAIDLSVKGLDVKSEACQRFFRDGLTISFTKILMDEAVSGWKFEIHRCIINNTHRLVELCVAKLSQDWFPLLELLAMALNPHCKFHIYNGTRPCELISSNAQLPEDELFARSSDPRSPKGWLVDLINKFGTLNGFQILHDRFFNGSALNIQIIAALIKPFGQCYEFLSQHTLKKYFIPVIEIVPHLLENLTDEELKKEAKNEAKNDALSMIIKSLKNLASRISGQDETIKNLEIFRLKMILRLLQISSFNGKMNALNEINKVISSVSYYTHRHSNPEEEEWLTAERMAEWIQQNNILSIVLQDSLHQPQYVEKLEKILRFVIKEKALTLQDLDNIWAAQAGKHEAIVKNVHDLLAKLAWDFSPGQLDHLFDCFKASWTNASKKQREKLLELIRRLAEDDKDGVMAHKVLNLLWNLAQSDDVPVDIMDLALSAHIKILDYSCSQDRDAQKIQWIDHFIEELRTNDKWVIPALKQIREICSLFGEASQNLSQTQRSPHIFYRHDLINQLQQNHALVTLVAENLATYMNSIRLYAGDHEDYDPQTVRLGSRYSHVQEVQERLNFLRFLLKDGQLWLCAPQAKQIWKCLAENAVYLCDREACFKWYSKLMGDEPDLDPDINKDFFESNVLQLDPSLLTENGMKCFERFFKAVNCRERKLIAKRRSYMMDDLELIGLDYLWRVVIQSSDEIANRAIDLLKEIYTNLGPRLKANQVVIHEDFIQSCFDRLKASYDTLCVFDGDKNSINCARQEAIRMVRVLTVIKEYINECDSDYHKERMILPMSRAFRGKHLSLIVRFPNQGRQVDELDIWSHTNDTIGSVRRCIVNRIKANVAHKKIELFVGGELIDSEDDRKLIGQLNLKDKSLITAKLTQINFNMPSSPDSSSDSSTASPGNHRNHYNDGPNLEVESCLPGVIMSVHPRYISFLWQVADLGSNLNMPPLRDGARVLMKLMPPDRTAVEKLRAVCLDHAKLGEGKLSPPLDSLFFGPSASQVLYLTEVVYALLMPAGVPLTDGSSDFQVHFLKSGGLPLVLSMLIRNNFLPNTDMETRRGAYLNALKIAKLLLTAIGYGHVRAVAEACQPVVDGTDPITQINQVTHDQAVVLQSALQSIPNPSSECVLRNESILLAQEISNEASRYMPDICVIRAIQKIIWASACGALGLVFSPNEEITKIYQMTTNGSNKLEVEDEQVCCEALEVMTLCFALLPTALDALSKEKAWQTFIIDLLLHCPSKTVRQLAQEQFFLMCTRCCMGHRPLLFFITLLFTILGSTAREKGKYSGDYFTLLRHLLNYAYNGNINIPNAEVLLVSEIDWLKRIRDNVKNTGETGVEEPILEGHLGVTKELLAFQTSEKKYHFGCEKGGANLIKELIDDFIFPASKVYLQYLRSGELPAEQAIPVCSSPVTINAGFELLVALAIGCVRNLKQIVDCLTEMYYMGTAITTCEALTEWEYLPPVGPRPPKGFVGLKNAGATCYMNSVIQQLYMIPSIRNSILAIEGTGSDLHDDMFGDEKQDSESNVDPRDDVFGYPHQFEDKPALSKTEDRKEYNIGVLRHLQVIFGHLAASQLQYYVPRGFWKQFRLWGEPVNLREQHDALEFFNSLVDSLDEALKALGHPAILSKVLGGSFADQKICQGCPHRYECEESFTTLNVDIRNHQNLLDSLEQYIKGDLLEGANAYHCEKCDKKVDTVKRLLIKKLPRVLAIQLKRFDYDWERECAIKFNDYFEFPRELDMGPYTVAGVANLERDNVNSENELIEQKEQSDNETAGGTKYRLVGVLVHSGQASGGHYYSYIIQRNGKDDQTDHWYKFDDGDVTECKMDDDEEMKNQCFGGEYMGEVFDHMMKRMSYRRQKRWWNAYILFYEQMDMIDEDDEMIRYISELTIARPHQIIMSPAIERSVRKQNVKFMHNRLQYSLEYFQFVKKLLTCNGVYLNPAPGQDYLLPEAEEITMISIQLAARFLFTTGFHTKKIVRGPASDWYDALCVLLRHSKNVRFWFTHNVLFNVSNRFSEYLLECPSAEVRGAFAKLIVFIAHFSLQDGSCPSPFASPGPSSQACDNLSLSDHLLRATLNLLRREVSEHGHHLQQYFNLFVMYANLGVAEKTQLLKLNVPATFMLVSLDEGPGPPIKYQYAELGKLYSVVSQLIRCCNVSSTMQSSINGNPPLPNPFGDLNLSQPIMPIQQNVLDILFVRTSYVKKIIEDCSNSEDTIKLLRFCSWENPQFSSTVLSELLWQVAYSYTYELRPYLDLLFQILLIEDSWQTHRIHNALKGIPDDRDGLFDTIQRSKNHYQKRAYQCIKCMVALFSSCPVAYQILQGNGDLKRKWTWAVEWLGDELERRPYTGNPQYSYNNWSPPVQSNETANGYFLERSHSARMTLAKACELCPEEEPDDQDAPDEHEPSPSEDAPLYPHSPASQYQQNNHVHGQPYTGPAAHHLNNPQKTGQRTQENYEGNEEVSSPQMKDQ
How it was run: as §1

UniProt P51784 = biological target: UniProt P51784
UniProt P51784, sequence (P51784 whole entry): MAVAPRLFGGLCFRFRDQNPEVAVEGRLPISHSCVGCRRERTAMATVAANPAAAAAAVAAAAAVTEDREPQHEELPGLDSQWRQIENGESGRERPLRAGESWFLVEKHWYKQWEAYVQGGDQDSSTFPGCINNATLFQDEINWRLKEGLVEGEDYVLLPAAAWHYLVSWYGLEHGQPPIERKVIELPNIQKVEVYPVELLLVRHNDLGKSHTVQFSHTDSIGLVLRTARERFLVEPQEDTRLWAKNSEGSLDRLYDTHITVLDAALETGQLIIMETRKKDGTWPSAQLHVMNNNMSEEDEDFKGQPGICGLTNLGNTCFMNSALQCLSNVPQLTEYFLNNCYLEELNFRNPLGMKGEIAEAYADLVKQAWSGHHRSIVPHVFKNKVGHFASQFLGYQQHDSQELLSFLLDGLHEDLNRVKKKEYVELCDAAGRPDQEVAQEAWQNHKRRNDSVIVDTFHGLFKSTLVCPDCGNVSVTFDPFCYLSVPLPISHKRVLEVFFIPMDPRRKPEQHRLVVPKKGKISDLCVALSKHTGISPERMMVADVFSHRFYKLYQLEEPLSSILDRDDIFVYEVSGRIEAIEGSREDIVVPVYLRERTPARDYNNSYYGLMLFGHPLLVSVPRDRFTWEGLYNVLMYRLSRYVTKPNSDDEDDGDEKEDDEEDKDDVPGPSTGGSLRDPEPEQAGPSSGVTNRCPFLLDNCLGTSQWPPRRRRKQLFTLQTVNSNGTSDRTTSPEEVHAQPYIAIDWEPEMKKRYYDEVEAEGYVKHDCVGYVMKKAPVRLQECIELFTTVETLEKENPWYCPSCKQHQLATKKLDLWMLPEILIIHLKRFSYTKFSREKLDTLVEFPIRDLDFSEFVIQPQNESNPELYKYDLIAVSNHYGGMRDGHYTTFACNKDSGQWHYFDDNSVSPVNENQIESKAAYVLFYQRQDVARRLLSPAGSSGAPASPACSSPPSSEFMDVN
How it was run: as §1

UniProt Q5T2D3 = biological target: T1, UniProt Q5T2D3
T1 sequence (whole entry): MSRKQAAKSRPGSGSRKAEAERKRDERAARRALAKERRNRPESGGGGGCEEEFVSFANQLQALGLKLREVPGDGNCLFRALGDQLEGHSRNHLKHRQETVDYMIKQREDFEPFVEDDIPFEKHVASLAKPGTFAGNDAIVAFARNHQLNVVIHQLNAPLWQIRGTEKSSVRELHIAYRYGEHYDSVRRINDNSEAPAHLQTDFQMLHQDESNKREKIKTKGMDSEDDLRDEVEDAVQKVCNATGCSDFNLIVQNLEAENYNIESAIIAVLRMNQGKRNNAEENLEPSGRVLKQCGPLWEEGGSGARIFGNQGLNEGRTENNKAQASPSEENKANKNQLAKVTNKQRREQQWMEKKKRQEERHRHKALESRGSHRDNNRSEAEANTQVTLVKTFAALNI
How it was run: as §1

UniProt Q8TE49 = biological target: T2, UniProt Q8TE49
T2 sequence (whole entry): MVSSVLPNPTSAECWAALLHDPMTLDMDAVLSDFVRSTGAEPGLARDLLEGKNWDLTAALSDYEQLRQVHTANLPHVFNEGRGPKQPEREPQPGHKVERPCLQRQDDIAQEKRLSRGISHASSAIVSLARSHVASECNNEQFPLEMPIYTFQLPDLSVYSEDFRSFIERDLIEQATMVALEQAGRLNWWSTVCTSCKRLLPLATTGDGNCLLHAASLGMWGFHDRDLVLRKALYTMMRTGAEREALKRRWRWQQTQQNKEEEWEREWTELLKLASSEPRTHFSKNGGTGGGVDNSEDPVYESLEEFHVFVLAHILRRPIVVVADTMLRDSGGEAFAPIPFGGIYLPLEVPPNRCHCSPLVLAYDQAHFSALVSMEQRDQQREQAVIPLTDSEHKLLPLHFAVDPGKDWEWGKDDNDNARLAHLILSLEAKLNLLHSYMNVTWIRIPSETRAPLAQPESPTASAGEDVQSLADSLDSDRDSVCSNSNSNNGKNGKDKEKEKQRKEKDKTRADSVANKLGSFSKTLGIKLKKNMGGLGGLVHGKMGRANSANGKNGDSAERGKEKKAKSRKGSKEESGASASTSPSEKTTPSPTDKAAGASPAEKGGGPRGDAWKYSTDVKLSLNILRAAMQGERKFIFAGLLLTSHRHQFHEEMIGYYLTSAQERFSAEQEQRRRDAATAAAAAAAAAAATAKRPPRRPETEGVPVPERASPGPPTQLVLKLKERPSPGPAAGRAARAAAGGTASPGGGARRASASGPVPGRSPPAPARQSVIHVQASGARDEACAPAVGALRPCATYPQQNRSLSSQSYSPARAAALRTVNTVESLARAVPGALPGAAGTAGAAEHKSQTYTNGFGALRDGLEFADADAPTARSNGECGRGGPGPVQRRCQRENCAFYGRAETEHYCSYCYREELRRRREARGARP
How it was run: as §1

UniProt Q9P2H5 = biological target: T3, UniProt Q9P2H5
T3 sequence (whole entry): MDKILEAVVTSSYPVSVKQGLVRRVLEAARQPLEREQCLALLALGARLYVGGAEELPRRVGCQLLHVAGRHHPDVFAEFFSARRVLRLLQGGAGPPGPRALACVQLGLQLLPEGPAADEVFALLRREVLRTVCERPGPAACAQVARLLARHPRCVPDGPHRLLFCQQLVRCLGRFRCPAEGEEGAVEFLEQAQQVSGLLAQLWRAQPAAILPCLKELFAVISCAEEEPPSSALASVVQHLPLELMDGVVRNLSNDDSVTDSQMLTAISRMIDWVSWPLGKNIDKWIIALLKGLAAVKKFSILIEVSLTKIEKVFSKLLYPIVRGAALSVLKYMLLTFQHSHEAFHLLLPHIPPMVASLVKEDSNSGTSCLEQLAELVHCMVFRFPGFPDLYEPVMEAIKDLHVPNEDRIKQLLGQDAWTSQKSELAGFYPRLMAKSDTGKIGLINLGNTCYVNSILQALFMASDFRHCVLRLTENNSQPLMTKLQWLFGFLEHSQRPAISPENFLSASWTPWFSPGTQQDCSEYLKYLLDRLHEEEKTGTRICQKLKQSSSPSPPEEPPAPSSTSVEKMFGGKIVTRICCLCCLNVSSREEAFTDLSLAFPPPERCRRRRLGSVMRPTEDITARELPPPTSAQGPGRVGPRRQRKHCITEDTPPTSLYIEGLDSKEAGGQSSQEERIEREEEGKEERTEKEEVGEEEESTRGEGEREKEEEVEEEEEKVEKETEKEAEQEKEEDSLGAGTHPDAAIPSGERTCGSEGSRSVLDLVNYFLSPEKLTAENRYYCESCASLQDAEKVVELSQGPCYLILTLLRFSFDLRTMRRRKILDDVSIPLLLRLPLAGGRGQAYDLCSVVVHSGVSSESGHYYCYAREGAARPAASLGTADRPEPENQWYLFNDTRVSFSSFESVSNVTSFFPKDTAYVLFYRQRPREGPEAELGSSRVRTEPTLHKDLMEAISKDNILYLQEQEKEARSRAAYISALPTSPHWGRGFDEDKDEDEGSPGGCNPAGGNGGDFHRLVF
How it was run: as §1

UniProt Q9UGI0 = biological target: T4, UniProt Q9UGI0
T4 sequence (whole entry): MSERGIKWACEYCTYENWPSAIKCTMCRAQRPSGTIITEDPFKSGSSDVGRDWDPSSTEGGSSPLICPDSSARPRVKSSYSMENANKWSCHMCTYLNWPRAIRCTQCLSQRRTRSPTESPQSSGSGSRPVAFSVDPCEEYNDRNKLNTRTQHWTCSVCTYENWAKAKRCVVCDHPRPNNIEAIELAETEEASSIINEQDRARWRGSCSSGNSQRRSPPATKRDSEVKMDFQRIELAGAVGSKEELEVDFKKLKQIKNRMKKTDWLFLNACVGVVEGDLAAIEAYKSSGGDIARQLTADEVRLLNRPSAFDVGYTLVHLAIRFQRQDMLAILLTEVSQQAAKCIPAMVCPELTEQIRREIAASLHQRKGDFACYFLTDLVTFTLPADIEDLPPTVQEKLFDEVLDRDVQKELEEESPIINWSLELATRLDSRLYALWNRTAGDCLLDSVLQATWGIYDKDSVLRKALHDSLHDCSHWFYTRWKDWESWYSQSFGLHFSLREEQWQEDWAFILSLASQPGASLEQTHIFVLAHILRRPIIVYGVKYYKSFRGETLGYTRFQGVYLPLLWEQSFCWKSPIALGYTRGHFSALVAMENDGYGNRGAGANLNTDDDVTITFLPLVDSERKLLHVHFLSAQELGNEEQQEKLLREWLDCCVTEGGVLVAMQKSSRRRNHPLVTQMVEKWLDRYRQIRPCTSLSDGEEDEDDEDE
How it was run: as §1

YOD1 = biological target: T5, YOD1 (UniProt Q5VVQ6)
T5 sequence (whole entry): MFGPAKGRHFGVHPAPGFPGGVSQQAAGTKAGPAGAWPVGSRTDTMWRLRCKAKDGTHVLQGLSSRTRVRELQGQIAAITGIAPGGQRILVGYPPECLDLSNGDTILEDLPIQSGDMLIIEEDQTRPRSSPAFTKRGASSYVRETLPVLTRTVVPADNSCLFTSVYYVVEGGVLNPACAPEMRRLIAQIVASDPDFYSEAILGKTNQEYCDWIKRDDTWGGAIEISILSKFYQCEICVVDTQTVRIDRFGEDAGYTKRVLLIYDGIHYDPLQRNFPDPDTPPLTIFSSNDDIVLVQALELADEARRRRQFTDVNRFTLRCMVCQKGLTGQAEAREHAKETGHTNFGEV
How it was run: as §1

Measured: log2 ratio of Biotin-Ahx-Ub-VS probe labelling

O=C(CCl)NCCc1cccc2ccccc12
inactive: USP9X 0.0346 | UniProt O00487 0.00956 | UniProt O00507 0.608 | UniProt P51784 0.159 | UniProt Q5T2D3 -0.0259 | UniProt Q8TE49 -0.28 | UniProt Q9P2H5 0.0801 | UniProt Q9UGI0 0.238 | YOD1 0.263
